Results on 7 compounds are retold here after PubChem BioAssay (NCI).

The structures appear in SMILES notation. This is part of a sample that, as a whole, favours compounds with a hit. Of some 83,000 tested, about 20% had one in any assay.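 Plates (96-well) were seeded with cells, treated with compound at one concentration, and incubated for 48 hours before percent growth was determined.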 Values without a mark were called inactive. The source made the active and inactive calls. Rule for the calls: active = growth percent below 10; inactive = the rest.

What all share (experiment): NCI-60 one-dose screen, 48 h (100 = growth as untreated, 0 = no growth, -100 = all killed)
Holding throughout (details): 10 µM unless noted

The subject of assay [1] is DU-145 prostate.
Assay [2] has as its system K-562 leukemia.
Assay [3] deals with MALME-3M melanoma.
The test system of assay [4] is MDA-MB-231 breast.
In assay [5] the test system is RXF 393 renal.
For assay [6], the system named is SF-268 CNS.
In assay [7] the test system is SF-295 CNS.
Assay [8] concerns SF-539 CNS.
For assay [9], the system named is UACC-257 melanoma.
In assay [10] the test system is M14 melanoma.
Assay [11] concerns HCT-15 colon.
Assay [12] relates to HT29 colon.
Assay [13] has as its system SNB-75 CNS.
The subject of assay [14] is SNB-19 CNS.
For assay [15], the system named is U251 CNS.
For assay [16], the system named is PC-3 prostate.
Assay [17] has as its system SK-MEL-5 melanoma.
Assay [18] deals with UACC-62 melanoma.
Assay [19] has as its system LOX IMVI melanoma.
The test system of assay [20] is SK-MEL-28 melanoma.

Regarding `C=C1C(=O)O[C@H]2[C@H]1CC/C(COC(=O)c1cc3cc(Cl)ccc3[nH]1)=C\CC[C@@]1(C)O[C@@H]21`, the growth in assay [1] is -96.1% (active); in assay [2], -21.1% (active); in assay [3] it was -76.9% (active); in assay [4], -77.8% (active); in assay [5] it was -88.7% (active); in assay [6], -88.3% (active). Further, the growth in [7] is 39.2%; in assay [8], -90.4% (active); in assay [9] it was -76.3% (active); in [10], -56.9% (active); in [11], -61.1% (active); in assay [12], -75.9% (active). Further, the growth was -97.3% (active) in assay [13]; 12.6% in [14]; -88.8% (active) in assay [15]; -56.3% (active) in assay [16]; -88.6% (active) in assay [17]; -78.7% (active) in [18]. For the same compound, the growth in assay [19] is -93.2% (active); in [20], -83.3% (active).
As for `CS(=O)(=O)c1ccc(NC(=O)c2ccccc2)nc1`, the growth in assay [1] is 108%; in assay [2], 100%; in [3], 108%; in assay [4], 99.1%; in [5], 106%; in assay [6], 107%. The growth is 106% in [7]; 104% in assay [8]; 95.6% in assay [9]; 115% in [10]; 104% in [11]; 83.6% in assay [12]. Also, the growth in assay [13] is 104%; in assay [14] it was 95.7%; in assay [15] it was 102%; in assay [16] it was 93.6%; in assay [17], 101%; in assay [18] it was 95.4%. The growth in assay [19] was 98.6%; in assay [20], 112%.
`CCN1CCN(c2cc(C)nc(N(CCNc3ccnc4cc(Cl)ccc34)Cc3ccc4c(c3)OCO4)n2)CC1`: the growth is 26.5% in assay [1]; -48.4% (active) in assay [2]; -65.8% (active) in assay [3]; -42.4% (active) in assay [4]; -82.5% (active) in assay [5]; 7.14% (active) in assay [6]. The growth is -63.5% (active) in assay [7]; -71.2% (active) in [8]; -59.9% (active) in [9]; -66.5% (active) in [10]; -28.8% (active) in assay [11]; -37.9% (active) in [12]. In addition, the growth was -75.3% (active) in [13]; 29.7% in [14]; -50.4% (active) in assay [15]; 20% in assay [16]; -95.8% (active) in assay [17]; -32.2% (active) in [18]. Further, the growth in assay [19] is -80.3% (active); in [20], -65.6% (active).
`CCc1n(Cc2ccc3ccccc3n2)cc[n+]1Cc1ccc2ccccc2n1`: the growth was 51.7% in assay [1]; 24.9% in [2]; -9.45% (active) in assay [3]; 31.1% in assay [4]; 46.6% in assay [5]; 29.6% in [6]. Further, the growth is 64.7% in [7]; 24.5% in [8]; -16.5% (active) in [9]; 46.6% in [10]; 92.2% in [11]; -4.83% (active) in [12]. Besides, the growth is 29.5% in assay [13]; 20.9% in assay [14]; 12.3% in assay [15]; 19% in [16]; -36.3% (active) in assay [17]; 12.4% in assay [18]. For the same compound, the values for the growth in assay [19] and in [20] were 26.1% and 15.9%, respectively.
For `N#Cc1c(-c2ccccc2)nc(SCc2nnc(-c3ccc(Cl)cc3)o2)[nH]c1=O`, the growth was 108% in assay [1]; 84.1% in assay [2]; 88.9% in assay [3]; 103% in assay [4]; 106% in [5]; 100% in assay [6]. The growth in assay [7] is 89.5%; in assay [8] it was 104%; in assay [9], 94.7%; in assay [10] it was 92.1%; in [11], 101%; in assay [12] it was 94.1%. Further, the growth was 93.9% in assay [13]; 100% in [14]; 81% in assay [15]; 61.5% in assay [16]; 99.5% in [17]; 98.5% in [18]. Also, the growth in assay [19] is 94.1%; in assay [20], 110%.
On to `C[C@H](C(=O)N(CCc1ccc(Cl)c(Cl)c1)Cc1cncs1)[C@@H]1CC[C@H](C[C@H](C)n2cc(CN3CCC(c4ccc(Cl)cc4)CC3)nn2)O1`, for which the growth was 112% in assay [1]; -75.9% (active) in assay [2]; 101% in [3]; 93.5% in [4]; 103% in [5]; 102% in assay [6]. Further, the growth was 99.2% in [7]; 101% in [8]; 102% in assay [9]; 99.1% in [10]; 99.6% in [11]; 102% in assay [12]. Also, the growth is 97.6% in assay [13]; 94.5% in [14]; 100% in assay [15]; 86.5% in [16]; 101% in assay [17]; 90.3% in assay [18]. Moreover, the growth in [19] was 98.3%; in [20] it was 102%.
Consider `CCOC(=O)C(Cc1ccc(OC)cc1)C(=O)OCC`, for which the growth in [1] is -35.4% (active); in [2], 15.2%; in [3], 58.1%; in assay [4], 47.5%; in assay [5], -11.3% (active); in assay [6], 30.2%. In addition, the growth in [7] is 30.4%; in [8], 19.9%; in [9], 25.3%; in [10], 46.3%; in assay [11], 36.7%; in assay [12], 21.3%. Also, the growth was 30.1% in assay [13]; 41.7% in assay [14]; 37.2% in assay [15]; 47.2% in assay [16]; 53.1% in assay [17]; 33.4% in assay [18]. Further, the growth in [19] is 17%; in assay [20], 51.5%.
